Experimental findings from PubChem BioAssay (NCI) are described below.

Common to all, as to assay: NCI-60 one-dose screen, 48 h (100 = growth as untreated, 0 = no growth, -100 = all killed)
One assay relates to SK-MEL-2 melanoma. As to conditions: 10 µM unless noted.
Another assay relates to EKVX NSCLC. The conditions noted are these: 10 µM unless noted.
A further assay relates to SN12C renal. As to conditions: 10 µM unless noted.
Another assay relates to UO-31 renal. The conditions noted are these: 10 µM unless noted.
A further assay relates to TK-10 renal. The conditions noted are these: 10 µM unless noted.
For a further assay, the system named is CAKI-1 renal. The conditions noted are these: 10 µM unless noted.
The next assay concerns A498 renal. As to conditions: 10 µM unless noted.
Another assay relates to CCRF-CEM leukemia. As to conditions: 10 µM unless noted.
A further assay deals with MOLT-4 leukemia. As to conditions: 10 µM unless noted.
A further assay has as its system SR leukemia. As to conditions: 10 µM unless noted.
The subject of the next assay is RPMI-8226 leukemia. The conditions noted are these: 10 µM unless noted.
The test system of the next assay is OVCAR-8 ovarian. As to conditions: 10 µM unless noted.
The next assay has as its system OVCAR-5 ovarian. The conditions noted are these: 10 µM unless noted.
A further assay relates to OVCAR-4 ovarian. As to conditions: 10 µM.
The subject of a further assay is SK-OV-3 ovarian. The conditions noted are these: 10 µM unless noted.
For another assay, the system named is IGROV1 ovarian. As to conditions: 10 µM unless noted.
The next assay has as its system OVCAR-3 ovarian. As to conditions: 10 µM unless noted.
For the next assay, the system named is HS 578T breast. As to conditions: 10 µM unless noted.
The next assay relates to NCI/ADR-RES ovarian. As to conditions: 10 µM unless noted.

Structures are written as SMILES. Compounds without any hit were thinned out: in the full panel of roughly 83,000, 20% have a hit.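 Cells were grown in 96-well plates and exposed to the test compound at a single concentration for 48 hours; results are reported as percent growth, with values below 10 considered active.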 A number with no mark means an inactive call. Calls of active or inactive are those of the source.

With `O=C(Nc1cccc(F)c1)c1cc(=O)[nH]c2cc(Br)ccc12`, the growth is 41.2% in the assay with SK-MEL-2 melanoma; 63% with EKVX NSCLC; 60% in the assay with SN12C renal; 51.5% in the assay on UO-31 renal; 69.8% with TK-10 renal; 33.8% with CAKI-1 renal. Further, the growth in the assay with A498 renal is 30.8%; in the assay with CCRF-CEM leukemia it was 58.8%; in the assay on MOLT-4 leukemia it was 45.8%; with SR leukemia it was 21.8%; with RPMI-8226 leukemia, 76.1%; in the assay with OVCAR-8 ovarian it was 71.8%. Moreover, the growth with OVCAR-5 ovarian was 63.3%; with OVCAR-4 ovarian, 70.6%; in the assay with SK-OV-3 ovarian it was 51.8%; with IGROV1 ovarian, 40.5%; with OVCAR-3 ovarian it was 23.5%; in the assay on HS 578T breast, 52.4%. For the same compound, the growth in the assay with NCI/ADR-RES ovarian is 53.2%.
As to `O=C(CSc1nccc(Nc2ccc(S(=O)(=O)Nc3ccccn3)cc2)n1)c1ccc(Cl)cc1`, the growth with SK-MEL-2 melanoma was 97.8%; in the assay with EKVX NSCLC, 101%; in the assay on SN12C renal, 90.7%; with UO-31 renal, 71.3%; in the assay on TK-10 renal, 109%; in the assay with CAKI-1 renal it was 83%. The growth is 115% in the assay with A498 renal; -44.8% (active) in the assay with CCRF-CEM leukemia; 81.4% with MOLT-4 leukemia; 75.5% in the assay with SR leukemia; 71.3% with RPMI-8226 leukemia; 84.2% with OVCAR-8 ovarian. Further, the growth is 111% with OVCAR-5 ovarian; 80.2% in the assay with OVCAR-4 ovarian; 95.4% with SK-OV-3 ovarian; 77.9% in the assay on IGROV1 ovarian; 95.8% in the assay with OVCAR-3 ovarian; 89.1% in the assay on HS 578T breast. The growth in the assay with NCI/ADR-RES ovarian was 103%.
For the compound `Cc1ncc(C(=O)Nc2ccc(CN3CCN(C)CC3)c(C(F)(F)F)c2)cc1C#Cc1c(N)ncc2ccc(C#N)cc12`, the growth with SK-MEL-2 melanoma was 39.7%; in the assay with EKVX NSCLC, 57.5%; in the assay with SN12C renal, 32.9%; in the assay with UO-31 renal, 19.3%; with TK-10 renal, 37%; in the assay with CAKI-1 renal it was 16.1%. The growth was 6.65% (active) with A498 renal; 38.1% with CCRF-CEM leukemia; 37.3% with MOLT-4 leukemia; 16.1% in the assay on SR leukemia; 40.6% in the assay with RPMI-8226 leukemia; 53.2% in the assay on OVCAR-8 ovarian. The growth in the assay on OVCAR-5 ovarian was 41.2%; in the assay on OVCAR-4 ovarian it was 44.5%; with IGROV1 ovarian it was 10.4%; in the assay on OVCAR-3 ovarian, 37.8%; in the assay with HS 578T breast, 26.9%.
In the case of `O=C1/C(=C\c2cccn2Cc2ccccc2)c2ccccc2N1c1c(Cl)cccc1Cl`, the growth is 45.7% in the assay with SK-MEL-2 melanoma; 38.8% in the assay on EKVX NSCLC; 87.3% with SN12C renal; 50.2% in the assay with UO-31 renal; 22.9% in the assay on TK-10 renal; 55.8% in the assay on CAKI-1 renal. Besides, the growth in the assay on A498 renal was 72.9%; in the assay with MOLT-4 leukemia, 86.6%; with SR leukemia, 90.6%; in the assay with RPMI-8226 leukemia, 60.2%; in the assay on OVCAR-8 ovarian, 90.8%; in the assay on OVCAR-5 ovarian it was 38.7%. The growth in the assay on OVCAR-4 ovarian was -2.5% (active); in the assay on IGROV1 ovarian, 28.2%; in the assay on OVCAR-3 ovarian, 7.01% (active); in the assay with HS 578T breast, 83.2%; in the assay on NCI/ADR-RES ovarian it was 70.9%.
In the case of `C=C(C)[C@@H]1CC[C@]2(C(=O)O)CC[C@]3(C)[C@H](CC[C@@H]4[C@@]5(C)C/C(=C/c6ccco6)C(=O)C(C)(C)[C@@H]5CC[C@]43C)[C@@H]12`, the growth in the assay with SK-MEL-2 melanoma is -76% [100 µM] (active); with EKVX NSCLC, -63% [100 µM] (active); in the assay on SN12C renal it was -70.6% [100 µM] (active); in the assay with UO-31 renal, -95.4% [100 µM] (active); in the assay on TK-10 renal, -58.5% [100 µM] (active); in the assay with CAKI-1 renal it was -69.6% [100 µM] (active). In addition, the growth in the assay on A498 renal is -58.5% [100 µM] (active); in the assay with CCRF-CEM leukemia, 3.44% [100 µM] (active); in the assay on MOLT-4 leukemia, -8.01% [100 µM] (active); in the assay on SR leukemia, 31.9% [100 µM]; with RPMI-8226 leukemia, 2.97% [100 µM] (active); in the assay with OVCAR-8 ovarian, -17.6% [100 µM] (active). The growth in the assay on OVCAR-5 ovarian is -44.4% [100 µM] (active); in the assay on SK-OV-3 ovarian it was -54.2% [100 µM] (active); with IGROV1 ovarian it was -63.2% [100 µM] (active); in the assay on OVCAR-3 ovarian it was -59.1% [100 µM] (active); in the assay on HS 578T breast it was -1.95% [100 µM] (active); in the assay on NCI/ADR-RES ovarian it was -43.8% [100 µM] (active).
Consider `COc1c(C(C)=O)c(OCCCCOc2c(C(C)=O)c(OC)c3ccoc3c2OC)c(OC)c2occc12`, for which the growth in the assay with SK-MEL-2 melanoma was 42%; in the assay on EKVX NSCLC, 56.7%; in the assay with SN12C renal, 88.1%; with UO-31 renal, 124%; with TK-10 renal, 43.8%; with CAKI-1 renal, 68%. In addition, the growth was 81.1% with A498 renal; 58% in the assay with CCRF-CEM leukemia; 36.2% with MOLT-4 leukemia; 72.7% with SR leukemia; 47.3% with RPMI-8226 leukemia; 45.3% in the assay on OVCAR-8 ovarian. Besides, the growth with OVCAR-5 ovarian was 120%; with OVCAR-4 ovarian, 59.2%; in the assay with SK-OV-3 ovarian, 105%; in the assay on OVCAR-3 ovarian it was 61.4%; in the assay on HS 578T breast, 93.9%; in the assay on NCI/ADR-RES ovarian, 22.9%.
For the compound `COC(=O)c1cc(O)c2c(c1C(=O)OC)C[C@H]1[C@@H]3CC=C4C[C@@H](O)CC[C@]4(C)[C@H]3CC[C@]21C`, the growth in the assay on SK-MEL-2 melanoma is 78.7%; in the assay with EKVX NSCLC, 55%; in the assay with SN12C renal, 71.3%; in the assay on UO-31 renal it was 39.9%; in the assay on TK-10 renal it was 55%; with CAKI-1 renal, 26.2%. Besides, the growth in the assay with A498 renal was 49.8%; in the assay with CCRF-CEM leukemia it was 37.8%; in the assay on MOLT-4 leukemia, 35.6%; in the assay with SR leukemia, 31.5%; with RPMI-8226 leukemia, 16.6%; in the assay on OVCAR-8 ovarian, 63.9%. In addition, the growth was 61.4% in the assay on OVCAR-5 ovarian; 83.7% with SK-OV-3 ovarian; 72.8% with IGROV1 ovarian; 33.2% with OVCAR-3 ovarian; 31.5% in the assay on HS 578T breast; 44.2% in the assay on NCI/ADR-RES ovarian.
Regarding `COc1ccc2nc3c(cc2c1)C(=O)CC(C(F)(F)F)C3` (centres undefined), the growth is 83.9% in the assay with SK-MEL-2 melanoma; 55.9% in the assay with EKVX NSCLC; 42.1% in the assay on SN12C renal; 46.6% in the assay with UO-31 renal; 69.2% in the assay on TK-10 renal; 37.1% in the assay on CAKI-1 renal. Also, the growth in the assay on A498 renal is -7.7% (active); in the assay with CCRF-CEM leukemia it was 9.88% (active); in the assay with MOLT-4 leukemia it was 15.3%; in the assay on SR leukemia, 16.4%; in the assay with RPMI-8226 leukemia it was 93.3%; in the assay with OVCAR-8 ovarian, 40%. Also, the growth was 57.7% in the assay on OVCAR-5 ovarian; 95.7% with OVCAR-4 ovarian; 56.8% with SK-OV-3 ovarian; 36.6% in the assay on IGROV1 ovarian; 5.3% (active) in the assay on OVCAR-3 ovarian; 18.9% in the assay on NCI/ADR-RES ovarian.
